# Laboratory results: the supplement of paper PMC8285479
# Structures can show the parent of a compound that is named as a salt. ± gives the standard deviation of the averaged measurements. Over roughly 1,900 compounds, “normalised cell viability (NPI; 0 = phenylarsine oxide control, 1 = DMSO control)” has its median near 1; the lowest 2% begin near 0.039. Many of the other results were omitted from the sample, so the lowest values are more common in it than they were.
# System: NCI-H1944
# Assay: normalised cell viability (NPI; 0 = phenylarsine oxide control, 1 = DMSO control) (fraction of DMSO control); NCI-H1944 is a non-small cell lung cancer line; higher = more viable cells (less compound toxicity)
# Conditions: 6 days
# [1] = glucocorticoid arm: hydrocortisone 2.75 uM co-treatment, compound 1 µM
# [2] = glucocorticoid arm: hydrocortisone 2.75 uM co-treatment, compound 5 µM
# [3] = glucocorticoid arm: hydrocortisone 2.75 uM pre-treated 2 days and continued, compound 1 µM
# [4] = glucocorticoid arm: hydrocortisone 2.75 uM pre-treated 2 days and continued, compound 5 µM
# [5] = glucocorticoid arm: vehicle, compound 1 µM
# [6] = glucocorticoid arm: vehicle, compound 5 µM
# 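Note: CTB read-out in 384-well plates, triplicate wells, NPI normalised per plate against 1 µM phenylarsine oxide (0) and 0.1% DMSO (1) controls.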
Compound,normalised cell viability [1],normalised cell viability [2],normalised cell viability [3],normalised cell viability [4],normalised cell viability [5],normalised cell viability [6]
CN[C@@H]1C[C@H]2O[C@@](C)([C@@H]1OC)n1c3ccccc3c3c4c(c5c6ccccc6n2c5c31)C(=O)NC4 [Staurosporine],0.0825 ± 0.0098,0.0186 ± 0.003,0.246 ± 0.01,0.0923 ± 0.017,0.0216 ± 0.0022,0.00445 ± 0.0013
"C[C@@H](N)Cc1cnc[nH]1 [Histamine, R(-)-alpha-methyl-, dihydrochloride]",0.997 ± 0.0027,0.997 ± 0.011,1,0.994 ± 0.014,0.9917 ± 0.0045,0.9963 ± 0.0032
NC(CP(=O)(O)O)C(=O)O (racemic) [(±)-2-Amino-3-phosphonopropionic acid],0.993 ± 0.0066,0.9903 ± 0.0093,1.005 ± 0.0087,1 ± 0.013,0.9877 ± 0.0049,0.998 ± 0.013
"CCc1c(C(=O)OC)ncc2[nH]c3cc(OC)c(OC)cc3c12 [Methyl 6,7-dimethoxy-4-ethyl-beta-carboline-3-carboxylate]",1.01 ± 0.016,1.023 ± 0.0058,1.01 ± 0.01,1.03 ± 0.01,0.9997 ± 0.0091,1.003 ± 0.0058
COc1cc(CC(C)N)c(OC)cc1I (racemic) [(±)-DOI hydrochloride],1.01 ± 0.01,0.983 ± 0.023,0.998 ± 0.013,1.02 ± 0.01,0.998 ± 0.0035,0.994 ± 0.004
Oc1ncc(N(CCCl)CCCl)c(O)n1 [Uracil mustard],0.972 ± 0.007,1.06 ± 0.011,1.043 ± 0.0058,1.033 ± 0.0058,0.244 ± 0.021,1.01 ± 0.011
C[C@@]12C(=O)OC(=O)[C@]1(C)[C@H]1CC[C@@H]2O1 [Cantharidin],0.9967 ± 0.0035,0.00641 ± 0.0033,1.05 ± 0.021,0.12 ± 0.057,0.9873 ± 0.0032,0.00459 ± 0.0027
"CN(N=O)c1ccc(O)c(O)c1 [Me-3,4-dephostatin]",1.017 ± 0.0058,1.01 ± 0.017,1.007 ± 0.0058,1.05 ± 0.086,1.01 ± 0.011,1.02 ± 0.01
CCCN1CCC[C@@H](c2cccc(C#N)c2)C1 [S(-)-DS 121 hydrochloride],1.017 ± 0.0058,0.972 ± 0.034,1.01 ± 0.01,0.985 ± 0.033,1.02,1.04 ± 0.047
NCc1cc(O)no1 [Muscimol hydrobromide],1.006 ± 0.0069,0.993 ± 0.015,1.01 ± 0.013,0.992 ± 0.031,1.01,1.003 ± 0.0061
CCCN1CCC[C@@H]2Cc3n[nH]cc3C[C@H]21 (racemic) [(±)-Quinpirole dihydrochloride],1.013 ± 0.0058,1.01 ± 0.036,0.893 ± 0.19,1.03 ± 0.01,1.013 ± 0.0058,1.01 ± 0.011
CCCN1CCC[C@@H]2Cc3n[nH]cc3C[C@H]21 [(-)-Quinpirole hydrochloride],0.982 ± 0.006,0.992 ± 0.018,0.867 ± 0.22,1.01 ± 0.016,0.985 ± 0.0087,0.9927 ± 0.0045
CCN(CCCl)CCOC(C)=O [Acetylethylcholine mustard hydrochloride],1.01 ± 0.015,1.02 ± 0.034,1.01 ± 0.013,1.11 ± 0.061,0.995 ± 0.0046,1.01 ± 0.015
N.N.[Cl][Pt][Cl] [Cisplatin],,,1.01,,,
Cn1c(CCCC(=O)O)nc2cc(N(CCCl)CCCl)ccc21 [bendamustine hydrochloride],1.02 ± 0.011,0.348 ± 0.02,1.007 ± 0.0058,0.7867 ± 0.0031,0.9937 ± 0.006,0.0218 ± 0.0032
"O=[N+]([O-])c1ccc(O[C@@H]2O[C@H](CO)[C@@H](O)[C@H](O)[C@H]2F)c([N+](=O)[O-])c1 [2,4-Dinitrophenyl 2-fluoro-2-deoxy-beta-D-glucopyranoside]",0.9917 ± 0.004,0.989 ± 0.02,0.991 ± 0.023,0.974 ± 0.03,0.9807 ± 0.0021,0.9817 ± 0.0064
Cc1o[nH]c(=O)c1CC(N)C(=O)O (racemic) [(±)-AMPA hydrobromide],0.995 ± 0.016,0.983 ± 0.016,0.999 ± 0.0095,0.994 ± 0.025,0.982 ± 0.0027,0.98 ± 0.007
"CC(N)c1cccc(Cl)c1Cl (racemic) [(±)-2,3-Dichloro-alpha-methylbenzylamine hydrochloride]",1.006 ± 0.0075,1.02 ± 0.011,1.003 ± 0.0064,1.013 ± 0.0058,0.9993 ± 0.0097,1.001 ± 0.0081
CCCCN1[C@@H]2CC[C@H]1CC(OC(c1ccc(F)cc1)c1ccc(F)cc1)C2 (some centres undefined) [JHW 007 hydrochloride],0.969 ± 0.017,0.629 ± 0.055,0.987 ± 0.011,0.969 ± 0.011,0.993 ± 0.003,0.228 ± 0.12
"CC(N)C(O)c1ccc(O)c(O)c1 (single isomer, unassigned; (-)) [(-)-alpha-Methylnorepinephrine]",1.01 ± 0.012,0.971 ± 0.044,0.995 ± 0.013,0.958 ± 0.034,0.9967 ± 0.0058,0.9977 ± 0.0032
C/C=C(/C)C(=O)O[C@H]1C(C)=C2[C@H]([C@@H]1OC(=O)CCCCCCC)[C@@](C)(OC(C)=O)C[C@H](OC(=O)CCC)[C@@]1(O)[C@H]2OC(=O)[C@@]1(C)O [Thapsigargin],0.0778 ± 0.015,0.0411 ± 0.016,0.215 ± 0.062,0.101 ± 0.029,0.0393 ± 0.014,0.00585 ± 0.0031
Clc1ccc(N2CC3CCC(C2)N3)nn1,1.003 ± 0.0064,0.979 ± 0.012,0.9903 ± 0.0074,0.9827 ± 0.004,0.9863 ± 0.0075,0.9843 ± 0.0086
C[C@@H]1O[C@@H](O[C@H]2C[C@@H](O)[C@]3(CO)[C@H]4[C@H](O)C[C@]5(C)[C@@H]([C@@H]6COC(=O)C6)CC[C@]5(O)[C@@H]4CC[C@]3(O)C2)[C@H](O)[C@H](O)[C@H]1O [Dihydroouabain],1.027 ± 0.0058,0.0138 ± 0.013,1.01 ± 0.015,0.143 ± 0.081,0.98 ± 0.017,0.00677 ± 0.002
C[C@@H]1O[C@@H](O[C@H]2C[C@@H](O)[C@]3(CO)[C@H]4[C@H](O)C[C@]5(C)[C@@H](C6=CC(=O)OC6)CC[C@]5(O)[C@@H]4CC[C@]3(O)C2)[C@H](O)[C@H](O)[C@H]1O [Ouabain],0.00947 ± 0.006,0.00628 ± 0.0019,0.0931 ± 0.013,0.07 ± 0.028,0.00711 ± 0.0021,0.00424 ± 0.002
NC(CCP(=O)(O)O)C(=O)O (racemic) [(±)-2-Amino-4-phosphonobutyric acid],0.9883 ± 0.0042,0.998 ± 0.0017,1.01 ± 0.014,1 ± 0.042,0.9923 ± 0.0071,0.9973 ± 0.0025
N[C@H](C(=O)O)c1cc(O)no1 (racemic) [(±)-Ibotenic acid],1.002 ± 0.0072,1 ± 0.032,0.991 ± 0.024,1.04 ± 0.096,0.9837 ± 0.0055,0.987 ± 0.012
Oc1cc2c(cc1O)[C@H]1c3ccccc3CN[C@@H]1CC2 (racemic) [Dihydrexidine hydrochloride],1.002 ± 0.0068,0.995 ± 0.005,1.002 ± 0.0076,0.994 ± 0.018,0.9917 ± 0.0059,0.9897 ± 0.0031
CS(=N)(=O)CC[C@H](N)C(=O)O (stereo partly drawn) [L-Methionine sulfoximine],1.003 ± 0.0058,1.01 ± 0.024,0.998 ± 0.01,0.948 ± 0.093,0.9987 ± 0.0023,1 ± 0.013
"NC(Cn1oc(=O)[nH]c1=O)C(=O)O (single isomer, unassigned; (+)) [(+)-Quisqualic acid]",1.01 ± 0.01,0.973 ± 0.028,1.01 ± 0.031,1.01 ± 0.021,1.01 ± 0.012,1.005 ± 0.0087
